{"source": "PubChem BioAssay AID602346", "about": "(Broad Institute, 2012)", "note": "Hit rate of the full screen: of about 340,000 compounds, about 1,200 (0.35%) were called active. The list comes from a sample in which actives are over-represented; it also holds similar structures and randomly drawn compounds. A number with no mark means an inactive call. Cut-off read from the data, not from the text of the source: active = inhibition above about 50% (passing the limit was not always enough); inconclusive = no clear call, values can overlap the other calls; inactive = below about 31%.", "data": [{"assay": "blockers of Vif multimerization in cells – imaging, HEK293T, single point, primary screen (AID 602346)", "settings": "Vif self-association by quenched fluorescence, 24 h, at 7.49 µM, active compounds read high", "values": [{"smiles": "OC(c1cc(Cl)cc(Cl)c1)c1ncc(-c2ccccc2C(F)(F)F)[nH]1", "note": "(stereo unspecified)", "inhibition": "7.62%"}, {"smiles": "Oc1cccc2cc(-c3ccncc3)cnc12", "inhibition": "11.1%"}, {"smiles": "CC1(C(=O)Nc2cccc3c2CCCC3)CCN1C(=O)CCc1ccc(Cl)cc1Cl", "note": "(stereo unspecified)", "inhibition": "-0.855%"}, {"smiles": "CC(C)OCCCNc1ncnc2c1[nH]c1ccc(F)cc12", "inhibition": "65.5% (active)"}, {"smiles": "Cc1ccc(S(=O)(=O)N2C[C@H]3n4c(=O)ccc(=O)n4C[C@H](OC(=O)NC4CCCC4)[C@@]3(O)C2)cc1", "inhibition": "-13.2%"}, {"smiles": "Cc1nccn1-c1ccc(NC(=O)[C@H]2O[C@@H](n3cnc4c(N)ncnc43)[C@H](O)[C@@H]2O)cc1", "inhibition": "14.6%"}, {"smiles": "CC(C)=CCc1c(O)c(CC=C(C)C)c2occ(-c3ccc(O)cc3)c(=O)c2c1O", "inhibition": "6.99%"}, {"smiles": "Cc1ccc(O)c(CNc2nc3ccccc3[nH]2)c1", "inhibition": "-2.01%"}, {"smiles": "Cn1c(NC(=O)c2ccccc2)nc2ccccc21", "inhibition": "-0.44%"}, {"smiles": "COc1ccc(CNC(=O)c2ccc(-c3cccnc3)c3ccoc23)cc1OC", "inhibition": "-16.6%"}, {"smiles": "CCOP(=O)(OCC)C(Cc1ccccc1)N=C(c1ccccc1)c1ccccc1", "note": "(stereo unspecified)", "inhibition": "-3.63%"}, {"smiles": "CC(C)(C)CC(=O)Nc1nc(C(N)Cc2ccc(C(F)(F)F)cc2)cs1", "note": "(stereo unspecified)", "inhibition": "-2.15%"}, {"smiles": "Cn1c(N)cc(-c2ccc(F)cc2)c(C#N)c1=O", "inhibition": "-9.36%"}, {"smiles": "COc1ccc(Cc2nnc(SCC(=O)Nc3ccc(C)c(C)c3)o2)cc1OC", "inhibition": "3.15%"}, {"smiles": "O=C(NCc1nnnn1-c1ccc(Cl)cc1)c1ccc([N+](=O)[O-])o1", "inhibition": "6.82%"}, {"smiles": "COc1ccc(Br)c(Cn2c(C)c(C(=O)NCc3cccs3)sc2=O)c1", "inhibition": "1.02%"}, {"smiles": "Cc1ccc(C(=O)NC(=S)NCCN2CCOCC2)cc1", "inhibition": "50.2% (active)"}, {"smiles": "NC(=S)NN=Cc1ccc(OC(=O)COc2cc(Cl)c(Cl)cc2Cl)cn1", "inhibition": "4.39%"}, {"smiles": "CCc1nc2c(OCc3ccc(C(F)(F)F)cc3)cccn2c1N(C)C(=O)CC(C)C", "inhibition": "-5.03%"}, {"smiles": "C[C@@H]1CCCCO[C@H](CN(C)Cc2ccccc2)[C@@H](C)CN([C@H](C)CO)C(=O)c2cc(NS(=O)(=O)c3ccc(Cl)cc3)ccc2O1", "inhibition": "8.14%"}, {"smiles": "CC1(C)CC(=O)C=C(NCCCNC2CCCCC2)C1", "inhibition": "-5.64%"}, {"smiles": "Cc1ccccc1OCCOc1ccc([N+](=O)[O-])cc1/C=N/n1cnnc1", "inhibition": "69.4% (active)"}, {"smiles": "FC(F)(F)c1nnc2c3ccccc3c(Cl)nn12", "inhibition": "78.3% (active)"}, {"smiles": "COc1ccccc1C1C2=C(COC2=O)Nc2cc3c(cc21)OCO3", "note": "(stereo unspecified)", "inhibition": "89.1% (active)"}, {"smiles": "CCN(CC)CCn1c2ccc(Cl)cc2c2nc(C)sc21", "inhibition": "16.1%"}, {"smiles": "CC1(Cc2cccc(C#N)c2)C(=O)Nc2ccc(-c3cccc(C(F)(F)F)c3)cc21", "note": "(stereo unspecified)", "inhibition": "-26.8%"}]}]}
